IL-1B inflam inh: inflammasome signaling inhibition, IL-1 beta readout; THP-1 LPS/ATP IL-1B secretion, AlphaLISA, 16 h; hits give low values; activity change, % at 57.5 µM; hit rate 4.7% among 360,000; in the data active = activity change below about -50%; inconclusive = mostly about -30% to -49%; also: % is scaled to controls: 0 for no effect and ±100 for the full control effect
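THP-1 cells pretreated 1 hr with compounds (up to 57.5 uM final), then stimulated with LPS (250 ng/mL final) plus ATP (1.25 mM final); secreted IL-1B measured by AlphaLISA after 16 hr, decreased signal indicating inhibition.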
SW480 rereplic: induces DNA re-replication in SW480 colon adenocarcinoma cells | AID 624297 | Potency, µM (doses to about 46.1 µM), for the others: at the top dose re-replication activation, hits mostly activators | hit rate 1.8% among 340,000 | SW480 DNA re-replication, Hoechst DNA content imaging, 48 h; also: potency is read from the fitted curve at half-maximal effect; % of control where 0% means no effect; nearly all actives have a fitted effect of over 55% in size
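Treated cells incubate 48 hr (37 C, 5% CO2), are stained 40 min with Hoechst, and nuclear fluorescence is enumerated; a rise in nuclei with high DNA signal marks re-replication.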
TDP1 cell CPT: growth inhibition of DT40 Tdp1-/-;hTDP1 cells with camptothecin (screen for TDP1 inhibitors) | AID 686979 | Potency, µM (doses to about 46.2 µM), for the others: at the top dose activity change, negative = growth inhibition, usual class: inhibitors | hit rate 12% among 420,000 | chicken DT40 Tdp1-/-;hTDP1 cells + 20 nM CPT, ATP luminescence, 48 h; also: potency is read from the fitted curve at half-maximal effect; % is scaled to controls: 0 for no effect and ±100 for the full control effect; nearly all actives have a fitted effect of over 55% in size
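Cell growth measured by CellTiter-Glo luminescence after a minimum 48 h, 37 C compound exposure with 20 nM CPT in Tdp1-knockout DT40 cells stably expressing hTDP1, seeded 400/well; qHTS titration format.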
TDP1 cell noCPT: qHTS for Inhibitors of human tyrosyl-DNA phosphodiesterase 1 (TDP1): qHTS in cells in absence of CPT. AID 686978, 2013. DT40 Tdp1-/- hTDP1 cells, no CPT, ATP luminescence, 48 h. hit rate 15% among 420,000. Potency, µM (highest dose often 46.2 µM), for inactives: at the top dose activity change, negative = growth inhibition, usual class: inhibitors; also: potency is read from the fitted curve at half-maximal effect; % is scaled to controls: 0 for no effect and ±100 for the full control effect; nearly all actives have a fitted effect of over 55% in size
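Chicken DT40 Tdp1-/- cells stably complemented with human TDP1 were seeded at 400 cells/well with DMSO in place of 20 nM camptothecin. After compound pinning, cells grew at least 48 hr at 37 °C; viability read by CellTiter-Glo luminescence.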
BCR signal inh: chronic active BCR signaling inhibition; Potency, µM (top dose mostly 46.1 µM), without a hit: at the top dose activity change, negative = inhibition, hits mostly inhibitors; ABC-DLBCL IkBa-CBG/CBR reporter, luminescence ratio, 4 h; hit rate 0.05% among 340,000; AID 493014; active = well fitted inhibition curve with a large enough effect in the signal ratio, with a control signal flat, not every such curve was filed as active; inconclusive = small, poorly fitted or top-dose-only effect, or effect the other way, or a change in a side signal; the % refers to the signal ratio;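 also: potency is read from the fitted curve at half-maximal effect; plate controls were basal doxycycline-induced cells for no effect and cells given 10 µM MG132 for full effect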
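Cell line TMD8 (human ABC DLBCL), stably expressing tet-inducible CBG68-IkBa fusion and CBR; IMDM/0.5% FBS; cpd up to 46 uM; dox induction, 4 h, 37C/5% CO2; dual luminescence; green/red ratio; MG132 control.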
MCF10A rereplic: inducers of DNA re-replication in MCF 10A breast cells; Potency, µM (highest dose often 46.1 µM), for inactives: at the top dose activity, positive = re-replication, usual class: activators; MCF 10A DNA re-replication, Hoechst nuclear intensity, 48 h; hit rate 2.9% among 350,000; also: potency is read from the fitted curve at half-maximal effect; % of control where 0% means no effect; nearly all actives have a fitted effect of over 50% in size
Active calls of the source: *; ? = inconclusive; / = not tested or not shown. Most compounds without a hit are left out; they make up all but 19% or so of the library. Unless noted, calls follow the shape of the dose curve; as a rule, active = well fitted curve in the direction sought with a large enough effect; inconclusive = small, poorly fitted or top-dose-only effect, or another doubt; inactive = no such curve, though single readings can be large; an effect the other way counts as inactive or inconclusive.

SMILES	IL-1B inflam inh	SW480 rereplic	TDP1 cell CPT	TDP1 cell noCPT	BCR signal inh	MCF10A rereplic
CC(C)(C)c1cc(NCCCn2ccnc2)n2ncc(-c3ccccc3)c2n1	-97*	?	15%	?	23%	?
CCCCN(C=O)c1c(CC)nc2ccc(C(=O)NCc3ccc4c(c3)OCO4)cn12	-8	/	?	?	/	/
O=C(NCC(c1ccco1)N1CCc2ccccc21)c1c(F)cccc1F (centres undefined)	-10	-103%	?	-28%	8%	?
COc1c(Br)cc(Br)cc1/C=N/NC(=O)c1ccncc1	75	13%	?	?	-25%	1%
Cc1ccc(NC(c2ccccc2)c2nc3ccccc3[nH]c2=O)cc1 (centres undefined)	-18	-1%	?	?	?	18%
O=C1CCN(Cc2ccccc2)C=C1c1ccc(Br)cc1	?	20%	18µM*	23µM*	1%	17%
O=C(NCC(c1cccnc1)N1CCc2ccccc21)c1ccc(F)cc1 (centres undefined)	/	/	23µM*	18µM*	/	/
CCOC(=O)c1cc(-c2ccccc2)nc2c(O)cccc12	8	8%	-17%	-14%	/	29%
COc1ccc(OC)c(NS(=O)(=O)c2ccc3c(c2)CCCN3C(=O)C2CCC2)c1	/	/	23µM*	?	/	/
COc1ccccc1/C=N/NC(=O)C(=O)Nc1ccccc1OC(F)(F)C(F)F	-2	-7%	?	?	?	?
Cc1cc2c3c(c1C)C1(C(=O)N3C(C)(C)CC2C)C(C#N)=C(N)Oc2cc(O)ccc21 (centres undefined)	-62*	9%	?	?	0%	13%
CCOc1cc2c(C#N)c(N(CC)CC)nc(N)c2c(N)n1	?	2%	?	16µM*	/	-11%
CC1=C(c2ccccc2)[N+](=O)C2(CCCC2)N1[O-]	12	0%	-20%	7%	1%	0%
CC(=O)c1ccc(Nc2nc(CN)cs2)cc1	8	/	?	?	/	/
O=C(CN1CCC(NC(=O)c2ccco2)CC1)Nc1ccccc1[N+](=O)[O-]	/	/	/	/	-23%	/
Cc1ccc(C(=O)N/N=C/c2cc(Br)ccc2O)cn1	185	2%	4.1µM*	5.2µM*	2%	3%
CC(=O)Nc1ccc2c(CSc3nnc(-c4cccnc4)n3-c3ccc(C)cc3C)cc(=O)oc2c1	-27	-18%	-25%	-13%	-6%	2%
CCOC(=O)c1c(NC(=O)CSc2nnnn2C)sc(C(=O)N(C)C)c1C	57	-1%	12%	-3%	-1%	-4%
CCCOc1ccc(NC(=O)C2CC(=O)N/C(=N/N=C(\C)CCc3ccc4c(c3)OCO4)S2)cc1 (centres undefined)	8	-11%	-8%	-8%	-5%	?
O=C(CCc1nc2ccccc2c(=O)[nH]1)NNC(=O)c1cccc(Cl)c1	19	29µM*	-1%	-5%	-3%	15%
COc1ccc(-c2c(C)nn3c(N4CCC(C(=O)NCCN(C)C)CC4)cc(C)nc23)cc1OC	-8	-7%	?	-1%	-9%	11%
CCc1nn(-c2ccccc2)c2nc(-c3cccc(OC)c3)c3cc(OC)c(OC)cc3c12	/	/	3%	-2%	/	/
Cc1c(C(=O)OCC(O)=C(C#N)c2nc3ccccc3[nH]2)oc2ccc(Br)cc12	19	-4%	?	-29%	/	?
CCSc1ncc(Cl)c(C(=O)Nc2ccc(S(=O)(=O)N3CCCCC3)cc2)n1	/	/	21µM*	12µM*	/	/
CCOc1cccc(C(=O)Nc2cccc(NC(=O)c3ccco3)c2)c1	-4	-3%	-29%	?	?	0%
SMILES	IL-1B inflam inh	SW480 rereplic	TDP1 cell CPT	TDP1 cell noCPT	BCR signal inh	MCF10A rereplic
CCOc1ccc(CCNC(=O)CCn2ccc3cc(S(=O)(=O)N4CCCC4)ccc32)cc1	-11	-18%	?	?	9%	21%
CC(C)(CNC(=O)c1cccc(S(=O)(=O)N2CCCCC2)c1)N1CCOCC1	7	/	-4%	-4%	/	/
O=C(N/N=C/c1ccc([N+](=O)[O-])o1)c1cn(-c2ccccc2)nc1-c1ccccc1	25	10%	?	6.5µM*	8%	16µM*
O=S(=O)(CCSc1nc2ccccc2s1)c1nc2ccccc2s1	-100*	?	6.5µM*	3.7µM*	?	?
CC(C)c1ccc(C(O)P(=O)(OC2CCCCC2)OC2CCCCC2)cc1 (centres undefined)	-92*	?	?	?	-3%	21µM*
N=C(N)n1cccn1	/	-3%	-2%	-1%	/	12%
CN(C)c1ccc2nc3ccc(=O)cc-3sc2c1	-16	/	1.6µM*	1.6µM*	/	/
C[n+]1c2n(c3ccccc31)N=C(c1ccc(Br)cc1)CS2	-89*	21%	0.65µM*	0.52µM*	?	?
CCN(CC)c1cc(C)c2cc(NC(=O)/C=C/c3cc(OC)c(OC)c(OC)c3)ccc2n1	/	/	6.5µM*	7.3µM*	/	/

From PubChem BioAssay
